PubChem BioAssay AID1159580 (chemical genetic matrix, 2015)
Screen size: about 5,500 compounds; about 2,000 (36%) were called active. About 18% were inconclusive and are not listed. No stated cut-off is given here; in the data, active means normalized growth mostly below about 0.91 (no sharp cut-off); inconclusive means no clear call, values can overlap the other calls; inactive means mostly above about 0.92. The list shows a part of the results.

Assay: chemical genetic growth profiling, strain panel (AID 1159580);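 further: tested at 20 µM; growth read once vehicle control cultures reached saturation at 30 °C; 1 = growth at the plate median or of vehicle wells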
Conditions: S. cerevisiae deletion strains, growth OD
[1] = locus YBR229C, strain ROT2, stronger effect = lower value
[2] = locus YDL101C, strain DUN1, stronger effect = lower value
[3] = locus YDL134C, strain PPH21, stronger effect = lower value
[4] = locus YDR150W, strain NUM1, stronger effect = lower value
[5] = locus YEL061C, strain CIN8, stronger effect = lower value
[6] = locus YGR078C, strain PAC10, stronger effect = lower value
[7] = locus YHR030C, strain SLT2, stronger effect = lower value
[8] = locus YJR043C, strain POL32, stronger effect = lower value
[9] = locus YLR039C, strain RIC1, stronger effect = lower value
[10] = locus YLR262C, strain YPT6, stronger effect = lower value
[11] = locus YPL241C, strain CIN2, stronger effect = lower value

Measured: normalized growth

C[C@]12CCC(=O)C=C1CCc1ccc(O)cc12
inactive: locus YBR021W, strain FUR4, stronger effect = lower value 1.03 | [1] 1 | locus YCL029C, strain bik1, stronger effect = lower value 0.992 | locus YDL035C, strain GPR1, stronger effect = lower value 1.04 | locus YDL074C, strain BRE1, stronger effect = lower value 1.04 | [2] 1.01 | [3] 1 | locus YDL185W, strain tfp1, stronger effect = lower value 0.992 | locus YDL192W, strain arf1, stronger effect = lower value 0.998 | locus YDR101C, strain arx1, stronger effect = lower value 0.984 | [4] 1 | locus YDR162C, strain NBP2, stronger effect = lower value 1.01 | locus YDR318W, strain mcm21, stronger effect = lower value 0.986 | locus YDR388W, stronger effect = lower value 0.991 | locus YDR502C, strain sam2, stronger effect = lower value 0.968 | [5] 1 | locus YER110C, stronger effect = lower value 0.982 | locus YER155C, strain BEM2, stronger effect = lower value 0.996 | locus YER167W, strain BCK2, stronger effect = lower value 1.02 | locus YGL078C, strain dbp3, stronger effect = lower value 0.995 | locus YGL086W, strain mad1, stronger effect = lower value 0.982 | locus YGL248W, strain PDE1, stronger effect = lower value 0.996 | [6] 0.998 | locus YGR135W, strain pre9, stronger effect = lower value 0.973 | locus YGR252W, strain gcn5, stronger effect = lower value 0.961 | [7] 1.01 | locus YHR079C, strain IRE1 (second series), stronger effect = lower value 0.989 | locus YHR094C, strain hxt1, stronger effect = lower value 0.993 | locus YHR129C, strain ARP1, stronger effect = lower value 1 | locus YHR200W, strain rpn10, stronger effect = lower value 0.989 | locus YIL066C, strain RNR3, stronger effect = lower value 1.02 | locus YIL073C, strain SPO22, stronger effect = lower value 1.04 | locus YIL125W, strain kgd1, stronger effect = lower value 0.987 | locus YIR030C, strain dcg1, stronger effect = lower value 1.01 | locus YJL095W, strain BCK1, stronger effect = lower value 1 | locus YJL134W, strain LCB3, stronger effect = lower value 1.01 | locus YJL168C, strain set2, stronger effect = lower value 0.987 | locus YJL187C, strain SWE1 (second series), stronger effect = lower value 1 | [8] 1.01 | locus YKL009W, strain mrt4, stronger effect = lower value 1.03 | locus YKL068W, stronger effect = lower value 0.991 | locus YKL085W, strain MDH1 (second series), stronger effect = lower value 0.999 | locus YKL085W, strain MDH1, stronger effect = lower value 0.999 | locus YKL190W, strain CNB1, stronger effect = lower value 1.01 | locus YKR001C, strain vps1, stronger effect = lower value 0.977 | [9] 1.06 | locus YLR058C, strain SHM2, stronger effect = lower value 1.02 | locus YLR102C, strain apc9, stronger effect = lower value 0.994 | [10] 1.07 | locus YLR268W, strain sec22, stronger effect = lower value 0.98 | locus YLR342W, strain FKS1 (second series), stronger effect = lower value 0.997 | locus YLR371W, strain rom2, stronger effect = lower value 0.994 | locus YLR418C, strain cdc73, stronger effect = lower value 0.982 | locus YML016C, strain PPZ1, stronger effect = lower value 1.01 | locus YML032C, strain rad52, stronger effect = lower value 0.982 | locus YML124C, strain tub3, stronger effect = lower value 0.979 | locus YMR078C, strain ctf18, stronger effect = lower value 0.987 | locus YMR223W, strain ubp8, stronger effect = lower value 0.988 | locus YMR307W, strain GAS1, stronger effect = lower value 1.04 | locus YNL067W, strain RPL9B, stronger effect = lower value 0.999 | locus YNL233W, strain BNI4, stronger effect = lower value 0.99 | locus YNL250W, strain rad50, stronger effect = lower value 1.01 | locus YNL271C, strain bni1, stronger effect = lower value 0.982 | locus YNL298W, strain CLA4, stronger effect = lower value 0.987 | locus YNL307C, strain MCK1, stronger effect = lower value 0.983 | locus YNR052C, strain pop2, stronger effect = lower value 0.982 | locus YOL012C, strain htz1 1.09 | locus YOL147C, strain pex11, stronger effect = lower value 0.994 | locus YOR061W, strain CKA2, stronger effect = lower value 1.03 | locus YOR069W, strain VPS5, stronger effect = lower value 1.01 | locus YOR136W, strain idh2, stronger effect = lower value 0.97 | locus YOR144C, strain elg1, stronger effect = lower value 0.985 | locus YOR184W, strain ser1, stronger effect = lower value 1.03 | locus YOR316C, strain cot1, stronger effect = lower value 0.99 | [11] 1 | locus YPR119W, strain clb2, stronger effect = lower value 0.986 | locus YPR141C, strain kar3, stronger effect = lower value 0.994 | locus YPR163C, strain tif3, stronger effect = lower value 0.984 | locus YPR167C, strain met16, stronger effect = lower value 0.987 | strain wtn01, stronger effect = lower value 0.992

CC(C)(C)OC(=O)NCc1n[nH]c(=S)n1-c1ccccc1
inactive: locus YAL013W, strain DEP1, stronger effect = lower value 1.03 | [1] 1.01 | [2] 1.02 | [3] 1.01 | [4] 1 | [5] 0.993 | [6] 1.01 | locus YGR229C, strain SMI1, stronger effect = lower value 0.999 | [7] 1.09 | locus YHR087W, strain rtc3, stronger effect = lower value 1.01 | [8] 1.04 | locus YJR075W, strain HOC1, stronger effect = lower value 0.995 | [9] 0.998 | locus YLR058C, strain SHM2 (second series), stronger effect = lower value 1.02 | locus YLR085C, strain ARP6, stronger effect = lower value 1.02 | [10] 1.07 | locus YML094W, strain GIM5, stronger effect = lower value 1.01 | locus YMR219W, strain ESC1, stronger effect = lower value 1.01 | locus YMR263W, strain SAP30, stronger effect = lower value 1.01 | locus YNL153C, strain GIM3, stronger effect = lower value 0.958 | locus YNL298W, strain CLA4 (second series), stronger effect = lower value 1.06 | locus YNL322C, strain KRE1, stronger effect = lower value 0.999 | locus YNR030W, strain Alg12, stronger effect = lower value 1.01 | locus YPL055C, strain LGE1, stronger effect = lower value 1.02 | [11] 0.994 | locus YPR135W, strain CTF4, stronger effect = lower value 1.12
